Assay results published in PubChem BioAssay.

Assay: survival rescue of mitochondrial mutant cells in low glucose, primary screen, MELAS cybrids, Rieske KO mouse fibroblasts, CellTiter-Glo (AID 1508586);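 further: test concentration not given here; z relative to plate mean and SD of compound and empty wells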
Details: Rieske KO mouse fibroblast survival, CellTiter-Glo 72 h

Structure (SMILES) | z-score
CCC(C)C(=O)Nc1c(C(=O)OC)n(CC2CCCO2)c2ncc(NC3CCSC3)cc12 (centres undefined) | 1.01
CC(C)CCN1C(=O)N(CC(N)=O)C(=O)C12CCN(Cc1nc3ccccc3s1)CC2 | -0.574
CCOC(=O)N1CCC(N2CCc3c(cc(-c4cccc(OC)c4OC)c(=O)n3CC3CC3)C2)CC1 | -0.0606
COC1CN(Cc2cn(C)c3ccccc23)CC(=O)N(Cc2ccccc2)C1 (centres undefined) | -0.0158
C[C@@H](NC(=O)N[C@H]1C[C@H]2C(=O)N[C@H](Cc3ccc(O)cc3)C(=O)N2C1)c1ccccc1 | -0.613
O=C(NCCn1ccnc1)c1cc(NCC2CC=CCC2)cc(S(=O)(=O)N2CCCC2)c1 (centres undefined) | -0.234
COC(=O)c1c(NC(=O)c2ccoc2)c2cc(NC(C)CSC)cnc2n1Cc1ccccc1 (centres undefined) | 0.841
Cc1nc(CN(C)C2CCc3c(c(C(=O)N(C)C)nn3CC3CCCCC3)C2)cs1 (centres undefined) | -0.141
CN1CCCC1CCNC(=O)c1cc(-c2ccccc2)cc(S(=O)(=O)N2CCSCC2)c1 (centres undefined) | -0.0913
CCc1cc(C(=O)N2CC(=O)N(Cc3ccc(OC)cc3)CC(OCc3ccncc3)C2)n(C)n1 (centres undefined) | -0.65
CN(Cc1nc(-c2ccccc2)cs1)C1CCc2c(c(C(=O)N3CCSCC3)nn2C)C1 (centres undefined) | 0.0851
CC(C)NS(=O)(=O)c1cc(NC2CCCCC2)cc(C(=O)NC2Cc3ccccc3C2)c1 | -0.431
CC(C)CCNc1cc(C(=O)N[C@H]2CCCCNC2=O)cc(S(=O)(=O)NC(C)C)c1 | 0.262
COc1cccc(-c2cc3c(n(Cc4ccccn4)c2=O)CCN(C(=O)c2csc(C)n2)C3)c1 | 3.95
COC(=O)c1c(NC(C)=O)c2cc(NCc3sccc3C)cnc2n1CC1CCCO1 (centres undefined) | 0.989
CC(C)CCNc1cc(C(=O)NCCCn2ccnc2)cc(S(=O)(=O)N2CCCC2)c1 | -0.386
COc1ccc(CCn2nc(C(=O)N(C)C)c3c2CCN(C(=O)c2csc4c2CCCC4)C3)cc1 | -0.104
C[C@H](O)[C@H]1NC(=O)[C@@H]2C[C@H](NC(=O)Nc3cccc(F)c3)CN2C1=O | 0.103
COc1ccccc1CNC1CCc2c(c(C(=O)N3CCc4ccccc4C3)nn2C)C1 (centres undefined) | -0.0135
COc1ccc(C[C@@H]2NC(=O)[C@H]3CN(C(=O)Oc4ccc(Cl)cc4)CCN3C2=O)cc1 | 0.551

Structure (SMILES) | z-score
Cc1ccc(-c2cc(C(=O)N3CCSCC3)cc(S(=O)(=O)N3CCOCC3)c2)s1 | -0.0192
Cc1noc(C)c1CC(=O)N1CCc2c(c(C(=O)N3CCOCC3)nn2CCCc2ccccc2)C1 | -0.571
COc1ccc(CN2C(=O)N(C)C3(CCN(Cc4nc(-c5ccccc5)cs4)CC3)C2=O)cc1 | -0.0505
COc1cc(/C=C/CN2CC(=O)N(C(C)C)CC(OCc3noc(C)n3)C2)ccc1O (centres undefined) | -0.562
CC(C)Cn1nc(C(=O)N2CCCC2)c2c1CCC(NCCc1cccs1)C2 (centres undefined) | -0.284
CN1CCCC1CCNC(=O)[C@H]1CNC[C@@H](COc2cccc(F)c2)C1 (some centres undefined) | 0.269
CC(C)N1CC(OCc2ccc(F)cc2)CN(C(=O)c2ccc(C#CC(C)(C)O)o2)CC1=O (centres undefined) | -0.177
Cc1c(CN2CCc3c(c(C(=O)NC4CCCC4)nn3CC(C)C)C2)c(=O)n(-c2ccccc2)n1C | -0.276
O=C([C@@H]1C[C@H](CN2CCOCC2)CN(Cc2ccc3ccccc3c2)C1)N1CCCC1 | -0.119
CCOC(=O)c1nn(Cc2ccc(OC)cc2)c2c1CN(C(=O)CSc1ncccn1)CC2 | -0.456
Cc1ccc2c(CC(=O)N3CC(=O)N(CC(C)C)CC(OCc4ccccn4)C3)cc(=O)oc2c1 (centres undefined) | 0.0342
O=C(NCC1CCCO1)[C@@H]1C[C@H](CN2CCOCC2)CN(Cc2ccc3ccccc3c2)C1 (some centres undefined) | -0.753
CN(Cc1cscn1)C(=O)c1nn(CC2CC2)c2c1CN(C(=O)Cn1cnc3ccccc31)CC2 | -0.0924
Cc1csc(-c2cc(C(=O)NCCCN3CCOCC3)cc(S(=O)(=O)N3CCOCC3)c2)c1 | 0.151
COC(=O)CCN1CC(OCc2ccncc2)CN(C(=O)Cc2c(F)cccc2Cl)CC1=O (centres undefined) | 0.103
Cn1nc(C(=O)N2CCCCC2)c2c1CCC(NCC1(c3ccccc3)CCOCC1)C2 (centres undefined) | 0.153
Cc1ccc(-c2cc(C(=O)NCC3CC3)cc(S(=O)(=O)N3CCOCC3)c2)s1 | 0.0847
Cc1cc(-c2cc3c(n(C)c2=O)CCN(Cc2ccc(Sc4nncn4C)o2)C3)ccc1F | -0.369
C=CCn1nc(C(=O)N2CCCC2)c2c1CCC(NCc1ccccc1OC(F)(F)F)C2 (centres undefined) | 0.327
